# Assay results: PubChem BioAssay (NCI)
# This is part of a sample that, as a whole, favours compounds with a hit. Of some 83,000 tested, about 20% had one in any assay.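 How to read the values: 0–100, growth inhibition (40 = 60% inhibited); 0, no net growth; -100 to 0, cell death (-40 = 40% of starting cells died; -100 = all dead).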 A number with no mark means an inactive call. Activity calls are given as the source filed them. The calls were made as follows: active = growth percent below 10; inactive = the rest.
# How the values were obtained:
# Test in all cases: NCI-60 one-dose screen, 48 h (100 = growth as untreated, 0 = no growth, -100 = all killed)
# Conditions in all cases: 10 µM unless noted
# SK-MEL-2 melanoma = test system: SK-MEL-2 melanoma
# EKVX NSCLC = test system: EKVX NSCLC
# SN12C renal = test system: SN12C renal
# UO-31 renal = test system: UO-31 renal
# TK-10 renal = test system: TK-10 renal
# ACHN renal = test system: ACHN renal
# A498 renal = test system: A498 renal
# CCRF-CEM leukemia = test system: CCRF-CEM leukemia
# MOLT-4 leukemia = test system: MOLT-4 leukemia
# SR leukemia = test system: SR leukemia
# RPMI-8226 leukemia = test system: RPMI-8226 leukemia
# OVCAR-8 ovarian = test system: OVCAR-8 ovarian
# OVCAR-5 ovarian = test system: OVCAR-5 ovarian
# OVCAR-4 ovarian = test system: OVCAR-4 ovarian
# SK-OV-3 ovarian = test system: SK-OV-3 ovarian
# IGROV1 ovarian = test system: IGROV1 ovarian
# OVCAR-3 ovarian = test system: OVCAR-3 ovarian
# HS 578T breast = test system: HS 578T breast
# NCI/ADR-RES ovarian = test system: NCI/ADR-RES ovarian
SMILES,growth (SK-MEL-2 melanoma),growth (EKVX NSCLC),growth (SN12C renal),growth (UO-31 renal),growth (TK-10 renal),growth (ACHN renal),growth (A498 renal),growth (CCRF-CEM leukemia),growth (MOLT-4 leukemia),growth (SR leukemia),growth (RPMI-8226 leukemia),growth (OVCAR-8 ovarian),growth (OVCAR-5 ovarian),growth (OVCAR-4 ovarian),growth (SK-OV-3 ovarian),growth (IGROV1 ovarian),growth (OVCAR-3 ovarian),growth (HS 578T breast),growth (NCI/ADR-RES ovarian)
Fc1ccc2c(c1)c(-c1nc(-c3c[nH]c4ncccc34)cs1)cn2CCCN1CCCCC1,106%,66%,63.1%,44.4%,107%,71.7%,77.8%,8.52% (active),12.9%,-34.7% (active),-21.1% (active),76.9%,88.3%,70.6%,94.4%,45.7%,61.7%,75.1%,74.1%
O=C1CCC/C=C\C[C@H]2C=C(Cl)C(=O)/C2=C/C[C@H](CCCCC(F)(F)F)OC(=O)CCC/C=C\C[C@H]2C=C(Cl)C(=O)/C2=C/C[C@H](CCCCC(F)(F)F)O1,-45.5% [7.5 µM] (active),13.3% [7.5 µM],-27.1% [7.5 µM] (active),-93.3% [7.5 µM] (active),-23% [7.5 µM] (active),-93.1% [7.5 µM] (active),-49.5% [7.5 µM] (active),3.14% [7.5 µM] (active),1.97% [7.5 µM] (active),-14.6% [7.5 µM] (active),-14.9% [7.5 µM] (active),-4.7% [7.5 µM] (active),-33.6% [7.5 µM] (active),19.7% [7.5 µM],-2.87% [7.5 µM] (active),-48.2% [7.5 µM] (active),-81.3% [7.5 µM] (active),21.8% [7.5 µM],12.5% [7.5 µM]
CCCCC[C@H]1CC=C2C(=O)C=C[C@@H]2CC=CCCCC(=O)O[C@@H](CCCCC)CC=C2C(=O)C=C[C@@H]2CC=CCCCC(=O)O[C@@H](CCCCC)CC=C2C(=O)C=C[C@@H]2CC=CCCCC(=O)O1,-38.4% [8.75 µM] (active),22.4% [8.75 µM],-10.5% [8.75 µM] (active),-96.7% [8.75 µM] (active),31.6% [8.75 µM],-11.6% [8.75 µM] (active),-13.8% [8.75 µM] (active),7.92% [8.75 µM] (active),3.57% [8.75 µM] (active),-6.53% [8.75 µM] (active),-9.62% [8.75 µM] (active),12.2% [8.75 µM],-23.7% [8.75 µM] (active),22.4% [8.75 µM],36.7% [8.75 µM],-46.1% [8.75 µM] (active),-54.2% [8.75 µM] (active),40.2% [8.75 µM],49.8% [8.75 µM]
CCCCC[C@H]1C/C=C2/C(=O)C(Cl)=C[C@@H]2C/C=C\CCCC(=O)O1,-45.4% (active),-69% (active),-26.9% (active),-100% (active),-56.7% (active),-84.4% (active),-76.2% (active),0.514% (active),-2.82% (active),2.6% (active),-23.5% (active),-19.1% (active),-64.9% (active),16.3%,-15.2% (active),–,-89.5% (active),29.7%,12.1%
Cc1cccc(C)c1NCc1nc(-c2ccccc2)n[nH]1,101%,95%,105%,90.6%,101%,96.8%,100%,110%,98%,102%,108%,102%,95.6%,102%,–,94.6%,113%,108%,103%
Cc1cc(N2CCCCC2)nc(N(CCCNc2ccnc3cc(Cl)ccc23)Cc2ccco2)n1,44.8%,39.4%,36.3%,15.6%,63.2%,38.8%,46.5%,19.5%,6.82% (active),-20.6% (active),-35.3% (active),42.5%,41.5%,39.8%,57.4%,4.05% (active),21%,61.3%,4.38% (active)
COc1cc(/C=N/Nc2ncnc3c2c(C)nn3-c2ccc(F)cc2)ccc1O,89.9%,87.6%,85.1%,64.4%,88.7%,92.7%,103%,62%,61.7%,77%,92.5%,96.4%,131%,90.3%,99.2%,79.5%,75.8%,99.1%,95.7%
O=C1c2ccccc2NC(c2cn(-c3ccccc3)nc2-c2cccs2)N1Cc1ccccc1 (centres undefined),74%,72.1%,90.8%,57.5%,91.1%,86.2%,84%,95.6%,55.1%,66.8%,76.2%,90.3%,90%,87.1%,84%,69.3%,89.3%,94.3%,73.2%
COc1ccc(C2C(C#N)=C(N)Oc3c2sc2c(F)cccc32)cc1 (centres undefined),19.8%,50.3%,39.7%,37.6%,56.6%,42.9%,41.4%,14.9%,8.8% (active),11.6%,11.8%,25.9%,69.3%,65.7%,20.7%,30.6%,-4.86% (active),42.4%,6.69% (active)
C=C(C)[C@@H]1CC[C@]2(/C=N/Nc3ccncc3)CC[C@]3(C)[C@H](CC[C@@H]4[C@@]5(C)CCCNC(C)(C)[C@@H]5CC[C@]43C)[C@@H]12,110%,99.5%,85.2%,85%,120%,100%,83.8%,67.1%,58%,17.9%,28.7%,95.2%,105%,89.9%,113%,96.4%,84.5%,83.2%,94.5%
O=C(NO)c1ccc(Cn2c(=O)n(CCc3ccc(O)cc3)c(=O)c3ccccc32)cc1,74.5%,76.7%,79%,88.6%,84.7%,91.1%,45.7%,9.36% (active),15.9%,16.5%,31.6%,36.2%,86%,56.4%,86.7%,74.9%,18.9%,58.8%,92.8%
Cn1cc(-c2csc(-c3cn(CCN)c4ccccc34)n2)c2cccnc21,61%,50.4%,54.1%,33.2%,92.9%,56.6%,74.9%,8.25% (active),10.1%,-16.9% (active),51.1%,40.8%,74.9%,51.8%,63.8%,39.9%,45.5%,67.6%,44.1%
CC1(C)C(=O)/C(=C\c2ccccn2)C[C@]2(C)[C@H]3CC[C@@H]4[C@@H](C(=O)/C=C/c5ccccn5)CC[C@@]4(C)[C@]3(C)CC[C@@H]12,-25.6% (active),-16.4% (active),-4.12% (active),-99.6% (active),-21.7% (active),-89% (active),-80.6% (active),6.8% (active),7.28% (active),3.7% (active),-5.71% (active),15.5%,-21.7% (active),-1.54% (active),35.1%,-52% (active),-69% (active),15.1%,0.68% (active)
Cc1cc(N2CCCC2)nc(N(CCNc2ccnc3cc(Cl)ccc23)Cc2ccco2)n1,77.1%,36.1%,28.8%,10.8%,63.8%,39.6%,26.9%,11%,-9.45% (active),-14.9% (active),-42.3% (active),57%,25.3%,38.6%,65.5%,4.93% (active),13.8%,62.1%,18.4%
